Each structure is given as a SMILES string. “And” between values parts separate entries of the source, which are not always exact repeats. Identical values can stand only once. Inconclusive results are not listed. The source made the active and inactive calls. Unless noted, the call rests on the fitted dose curve; in most records, active means well fitted curve in the direction sought with a large enough effect; inconclusive means small, poorly fitted or top-dose-only effect, or another doubt; inactive means no such curve, though single readings can be large; an effect the other way counts as inactive or inconclusive.

These results are taken from PubChem BioAssay (NCATS).

Experiment [1] is described as follows: Cell Viability - Hek293 (AID 427;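 active means compounds whose dose-response curve shows a full or clear partial loss of cell viability, called from curve shape rather than a numeric limit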;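 further: potency means the concentration at half of the fitted maximal effect; cells exposed to compound for 40 hours at 37 °C before reading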). As to conditions: qHTS. Summed up: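 HEK293 cells in complete medium were exposed to compound for 40 hr at 37 °C, then cellular ATP was read by CellTiter-Glo luminescence. Data were normalized to DMSO (basal) and 100 uM tamoxifen (100% inhibition), and AC50 came from Hill fits.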
For orientation: Quantitative high-throughput screening tests each substance at several concentrations.

Experiment [2] in a line: Cell Viability - NIH 3T3 (AID 541).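 Further: plate controls were DMSO alone for no effect and tamoxifen positive control for full effect; nearly all actives have a fitted effect of over 25% in size.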 As to conditions: NIH 3T3 cell viability, qHTS; activity change, negative = cytotoxicity: at 92.2 µM (top of the series). Summed up: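 Cells seeded at 1000/well, rested 5 hr at 37 °C, then dosed and incubated 40 hr at 37 °C. CellTiter-Glo added, 20 min room temperature, luminescence read. AC50 by Hill fit.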
The nature of experiment [3]: Cellular Toxicity (caspase-3) HepG2 (AID 654).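 Further: cells exposed to compound for 16 hours before reading; 0% = DMSO alone and 100% = caspase signal from 100 µM tamoxifen.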 The settings on record: HepG2 caspase-3 activation, luminescence, 0% = DMSO only, 100% = tamoxifen; series mostly up to 92.2 µM. Summed up:
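Caspase 3/7 activation in HepG2 is measured as rising luminescence after a 16 hr treatment at 37 °C. Values are scaled between DMSO basal and 100 uM tamoxifen, and AC50 is fitted with the Hill equation.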

Experiment [4] can be described thus: Cellular Toxicity (caspase-3) Hek293 (AID 664). As to conditions: HEK293 caspase-3 activation, DMSO = 0%, 100 µM tamoxifen = 100%; series mostly up to 92.2 µM. The gist of the method: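 qHTS, HEK293 (human embryonic kidney), 16 h cpd exposure in complete medium. Caspase-3/7 activation = luminescence increase; normalized to DMSO/100 uM tamoxifen; Hill-fit AC50.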

A short description of experiment [5]: Cellular Toxicity (caspase-3) NIH 3T3 (AID 666).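 Further: caspase signal read after 16 h compound exposure; 0% = DMSO basal and 100% = 100 µM tamoxifen stimulation.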 As to conditions: NIH 3T3 caspase-3 activation, apoptosis/toxicity, 0% DMSO, 100% is 100 µM tamoxifen; series mostly up to 92.2 µM. The gist of the method:
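Cells were plated at 1000 per well and incubated 5 hr at 37°C, then compound was added for 16 hr. Caspase-Glo 3/7 reagent followed for 20 min at room temperature before luminescence was read.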

A short description of experiment [6]: MultiTox-Fluor Cytotoxicity Assay - LYMP1-003 - Live Cells (AID 962).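 Further: 0% = DMSO only and full loss = 92 µM tetraoctylammonium bromide; cytotoxic hits lower the live-cell protease signal.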 The settings on record: LYMP1-003 lymphoblastoid cells, MultiTox-Fluor live-cell protease fluorescence; series mostly up to 92.2 µM. The gist of the method:
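Acute cytotoxicity is scored as a drop in live-cell protease activity in human lymphoblastoid LYMP1-003 cells after 16 hr compound exposure at 37 C. AC50 values come from Hill-equation modelling of concentration-response data.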

Experiment [7] is described as follows: Cell Viability - LYMP2-005 (AID 967).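 Further: plate controls were DMSO only for no effect and 92 µM tetraoctylammonium bromide control for full effect.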 The settings on record: LYMP2-005 lymphoblastoid cell viability; series mostly up to 92.2 µM. The gist of the method: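 CellTiter-Glo luminescence (cellular ATP) read-out; LYMP2-005 lymphoblastoid cells, 2500/well, 5 h pre-incubation, then 24 h compound exposure at 37 C in complete medium. Tetraoctylammonium bromide positive control; AC50 by standard Hill fit.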

The nature of experiment [8]: Cell Viability - LYMP2-009 (AID 968).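 Further: 0% = DMSO alone and the full-kill end = tetraoctylammonium bromide at 92 µM; nearly all actives have a fitted effect of over 55% in size.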 As to conditions: LYMP2-009 lymphoblastoid cell viability; series mostly up to 92.2 µM.
Experiment [9] is described as follows: Cell Viability - LYMP2-017 (AID 972).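 Further: cells exposed to compound for 24 hours at 37 °C; on the % scale 0 is the no-effect control and ±100 the full control effect; nearly all actives have a fitted effect of over 55% in size.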 As to conditions: LYMP2-017 lymphoblastoid cell viability; series mostly up to 92.2 µM. The gist of the method:
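Cytotoxicity is scored as a concentration-dependent drop in cellular ATP in a human lymphoblastoid line after 24 hr treatment at 37 C. Values are AC50s from Hill-equation modelling.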

A short description of experiment [10]: Cell Viability - LYMP2-019 (AID 973).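 Further: 0% = DMSO alone and full effect = 92 µM tetraoctylammonium bromide; nearly all actives have a fitted effect of over 55% in size.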 As to conditions: LYMP2-019 lymphoblastoid cell line viability; series mostly up to 92.2 µM. The gist of the method:
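Cytotoxicity is scored as a concentration-dependent drop in cellular ATP after cells (2500/well) receive compound for 24 hr at 37 C. Tetraoctylammonium bromide serves as positive control.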

Experiment [11] in a line: Cell Viability - LYMP2-021 (AID 974).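 Further: compound exposure lasts 24 hours at 37 °C; on the % scale 0 is the no-effect control and ±100 the full control effect; nearly all actives have a fitted effect of over 55% in size.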 The settings on record: LYMP2-021 lymphoblastoid cells viability; series mostly up to 92.2 µM. Summed up:
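Loss of cellular ATP, measured with a luciferase-based CellTiter-Glo readout, serves as the toxicity signal in human lymphoblastoid cells treated for 24 hours at 37 C. Potency is reported as AC50 from a standard Hill model.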

A short description of experiment [12]: Cell Viability - LYMP2-016 (AID 984). As to conditions: LYMP2-016 lymphoblastoid cell viability, qHTS; series mostly up to 92.2 µM. Summed up: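 Human lymphoblastoid cells (LYMP2-016), 2500/well in complete medium, preincubated 5 hr at 37 C, then compound-treated 24 hr at 37 C. Intracellular ATP read by CellTiter-Glo luminescence after 30 min at room temperature; AC50 from Hill-equation concentration-response fits.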

The nature of experiment [13]: Cell Viability - LYMP2-022 (AID 987). As to conditions: LYMP2-022 lymphoblastoid cell viability; series mostly up to 92.2 µM. Summed up:
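Cells were seeded at 2500 per well, rested 5 hr at 37 C, and treated with titrated compounds for 24 hr at 37 C. Cellular ATP was then quantified by luciferase luminescence, and AC50 values were derived from Hill-modelled concentration-response curves.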

Experiment [14] can be described thus: Cell Viability - LYMP2-026 (AID 989). Further: on the % scale 0 is the no-effect control and ±100 the full control effect; nearly all actives have a fitted effect of over 50% in size. The settings on record: LYMP2-026 lymphoblastoid cell viability, qHTS; series mostly up to 92.2 µM. Summed up: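 Cells are seeded at 2500 per well and held 5 hr at 37 C. Compounds are added in concentration series for 24 hr, then CellTiter-Glo reagent is applied and luminescence read.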
A short description of experiment [15]: qHTS assay for small molecule agonists of retinoid X receptor alpha signaling (AID 588544). The settings on record: HEK293T RXRa-UAS-bla, beta-lactamase reporter, 18 h; 530 nm emission.
The nature of experiment [16]: qHTS assay for small molecule antagonists of retinoid X receptor alpha signaling (AID 588546).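 Further: cells stimulated with 9-cis-retinoic acid as agonist; on the % scale 0 is the no-effect control and ±100 the full control effect.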 The settings on record: HEK293T RXRa-UAS-bla, beta-lactamase ratio, antagonist mode; measured here: W530 green channel, cytotoxicity proxy. The gist of the method: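 Beta-lactamase reporter inhibition, read as CCF4 fluorescence ratio (ex 405, em 460/530 nm) after 2 h at RT. HEK293T UAS-bla cells, 2500/well, were stimulated with 9-cis-RA at 500 or 100 nM final alongside test compound for 18 h at 37 C.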

The target in experiment [17] is Voltage-gated inwardly rectifying potassium channel KCNH2 (Homo sapiens) (UniProt Q12809). Description: qHTS Assay for Small Molecule Inhibitors of the Human hERG Channel Activity (AID 588834).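 Further: top concentration of the series differs between compounds; on the % scale 0 is the no-effect control and ±100 the full control effect; lower thallium flux fluorescence means stronger hERG block; nearly all actives have a fitted effect of over 50% in size.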 As to conditions: U2OS BacMam hERG, FluxOR thallium flux fluorescence; series mostly up to 92.2 µM. The gist of the method:
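In hERG-transduced U2OS cells, dye-loaded for 1 hr at room temperature in dark, test compounds incubated 10 min at 37 °C before thallium stimulation. AC50 values derived by Hill modelling of concentration-response.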

Experiment [18] in a line: qHTS assay for small molecule disruptors of the mitochondrial membrane potential - 5 hr assay (AID 651755; calls by dose curve; further: on the % scale 0 is the no-effect control and ±100 the full control effect; nearly all actives have a fitted effect of over 40% in size). The settings on record: JC-1-type ratio dye; series mostly up to 92.2 µM. Summed up:
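Seed HepG2 overnight, add compound, incubate 5 hr at 37C and 5% CO2, stain 30 min with Mito-MPS, then measure monomer (490/535 nm) and aggregate (540/590 nm) fluorescence.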

Experiment [19] has as its target Peroxisome proliferator-activated receptor alpha (Homo sapiens) (UniProt Q07869). Put plainly: qHTS assay for small molecule agonists of the peroxisome proliferator-activated receptor alpha (PPARalpha) signaling pathway (AID 651778). Further: % of control where 0% means no effect. The settings on record: PathHunter PPARalpha complementation, chemiluminescence, 6 h; stronger effect = higher value. Summed up: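 Cells plated at 2,000/well and held overnight at 37 C, 5% CO2, then compound added by pin tool for 6 hr; after PathHunter detection reagent and 60 min at room temperature, chemiluminescence from enzyme complementation was read.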

Experiment [20] can be described thus: qHTS assay for small molecule agonists of the antioxidant response element (ARE) signaling pathway measured by Nrf2-dependant transcriptional activity (AID 720636; active means well fitted curve in the direction sought with a large enough effect in the repeat runs; an effect the other way counts as inactive or inconclusive; further: % of control where 0% means no effect). As to conditions: ARE-luc HepG2, Nrf2 luciferase reporter, 16 h; series mostly up to 92.4 µM. Summed up: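 We exposed ARE-luc HepG2 cells, seeded in assay medium with 1% dialyzed FBS and allowed 6 hr to adhere, to test compounds overnight (16 hr, 37 C) before measuring luciferase with ONE-Glo.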

Voltage-gated inwardly rectifying potassium channel KCNH2 (Homo sapiens), sequence (Q12809 whole entry, looked up): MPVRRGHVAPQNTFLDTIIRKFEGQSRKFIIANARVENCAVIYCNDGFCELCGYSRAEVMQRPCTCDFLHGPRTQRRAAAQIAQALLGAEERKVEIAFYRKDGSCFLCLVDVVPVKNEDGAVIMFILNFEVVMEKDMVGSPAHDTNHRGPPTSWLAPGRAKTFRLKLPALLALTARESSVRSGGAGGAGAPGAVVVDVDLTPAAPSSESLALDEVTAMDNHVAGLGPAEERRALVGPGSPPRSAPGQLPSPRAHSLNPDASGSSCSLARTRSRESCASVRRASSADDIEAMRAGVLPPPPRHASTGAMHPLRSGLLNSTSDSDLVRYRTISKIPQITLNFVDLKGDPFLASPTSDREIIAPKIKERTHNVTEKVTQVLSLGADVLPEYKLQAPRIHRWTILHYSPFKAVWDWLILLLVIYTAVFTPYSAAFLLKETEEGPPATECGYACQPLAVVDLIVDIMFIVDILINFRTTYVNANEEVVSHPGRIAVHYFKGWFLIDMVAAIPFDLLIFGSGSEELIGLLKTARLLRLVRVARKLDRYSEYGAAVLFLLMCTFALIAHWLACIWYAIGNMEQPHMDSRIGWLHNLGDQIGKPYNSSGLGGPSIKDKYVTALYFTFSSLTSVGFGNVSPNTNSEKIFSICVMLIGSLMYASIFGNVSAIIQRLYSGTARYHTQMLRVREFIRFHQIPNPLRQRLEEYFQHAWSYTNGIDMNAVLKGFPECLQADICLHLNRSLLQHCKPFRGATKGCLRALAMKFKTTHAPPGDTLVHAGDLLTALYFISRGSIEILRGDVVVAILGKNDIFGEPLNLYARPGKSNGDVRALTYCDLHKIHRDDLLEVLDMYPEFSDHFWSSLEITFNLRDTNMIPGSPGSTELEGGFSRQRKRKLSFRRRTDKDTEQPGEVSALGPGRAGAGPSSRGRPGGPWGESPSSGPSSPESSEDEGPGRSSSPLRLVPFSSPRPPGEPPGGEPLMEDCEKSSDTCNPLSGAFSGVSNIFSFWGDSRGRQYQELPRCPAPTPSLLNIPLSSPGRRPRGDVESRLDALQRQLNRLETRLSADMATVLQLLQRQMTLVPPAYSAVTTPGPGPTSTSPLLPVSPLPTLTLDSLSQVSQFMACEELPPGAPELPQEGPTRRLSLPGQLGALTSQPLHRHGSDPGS
Peroxisome proliferator-activated receptor alpha (Homo sapiens), sequence (Q07869 whole entry, looked up): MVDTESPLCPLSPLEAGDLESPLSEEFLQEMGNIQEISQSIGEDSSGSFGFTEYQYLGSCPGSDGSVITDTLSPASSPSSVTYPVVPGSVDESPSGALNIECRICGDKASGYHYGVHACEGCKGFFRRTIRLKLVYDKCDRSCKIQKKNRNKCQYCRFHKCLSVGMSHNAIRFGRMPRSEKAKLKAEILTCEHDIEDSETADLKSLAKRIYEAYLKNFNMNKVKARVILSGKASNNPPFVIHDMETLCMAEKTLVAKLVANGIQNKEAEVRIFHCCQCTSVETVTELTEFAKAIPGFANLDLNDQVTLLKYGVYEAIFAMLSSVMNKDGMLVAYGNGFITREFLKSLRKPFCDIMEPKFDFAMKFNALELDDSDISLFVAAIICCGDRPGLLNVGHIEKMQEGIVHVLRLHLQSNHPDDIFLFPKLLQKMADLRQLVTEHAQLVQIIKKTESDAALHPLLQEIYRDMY

Turning to `Clc1cccc(C(Cl)(Cl)Cl)n1`, the Potency in experiment [1] is > 92 µM (inactive). The activity change, negative = cytotoxicity in experiment [2] was -0.893% (inactive). The call in [3], in experiment [4], in experiment [5] and in experiment [20] was inactive. For the same compound, the Potency entry in experiment [6], in experiment [7], in [8], in experiment [9], in experiment [10] and in experiment [11] was “inactive” in each case. The Potency result in [12], in experiment [13], in experiment [14], in experiment [17] and in experiment [18] was “inactive” throughout. Also, the max response in experiment [15] was -9.56% and 6.27%; in experiment [16], -2.2% and -16.3%; in experiment [19], -0.105% (inactive) and 0.0446% (inactive).

Regarding `Brc1ccccc1`, the Potency in experiment [1] is > 92 µM (inactive). For the same compound, the activity change, negative = cytotoxicity in [2] was -8.92% (inactive). For the same compound, the outcome in experiment [3], in experiment [4], in [5] and in experiment [20] was inactive. The Potency result in [6], in experiment [7], in [8], in [9], in experiment [10] and in experiment [11] was “inactive” each time. Besides, the Potency entry in experiment [12], in [13], in experiment [14], in [17] and in [18] was “inactive” each time. Besides, the max response was -12.9% and -10.7% in [15]; -12.3% and -4.99% in experiment [16]; -0.353% (inactive) and -0.0548% (inactive) in [19].

On to `C[C@]12CC[C@H]3[C@@H](CCC4=CC(=O)CC[C@@]43C)[C@@H]1CC[C@@H]2O`, for which the Potency in experiment [1] was > 92 µM (inactive). The activity change, negative = cytotoxicity in [2] was -90.5% (active). Further, the compound was called inactive in experiment [3], in experiment [4], in experiment [5] and in experiment [20]. Moreover, the Potency result in experiment [6], in experiment [7], in experiment [8], in [9], in experiment [10] and in experiment [11] was “inactive” throughout. In addition, the Potency result in experiment [12], in experiment [13], in experiment [14] and in [18] was “inactive” in each case. The values for the max response in [15] and in experiment [19] were 3.81% and -2.99% (inactive), respectively.

`Clc1nc(Cl)nc(Cl)n1`: in experiment [1], the Potency is > 92 µM (inactive). Further, the activity change, negative = cytotoxicity in experiment [2] was -8.17% (inactive). The outcome in [3], in [4], in [5] and in experiment [20] was inactive. The Potency result in [6], in [7], in experiment [8], in [9], in experiment [10] and in experiment [11] was “inactive” each time. Further, the Potency entry in experiment [12], in experiment [13], in [14], in [17] and in experiment [18] was “inactive” throughout. Moreover, the max response was 5.45% and -4.64% in [15]; -2.29% and -4.83% in [16]; -5.93% (inactive) and -1.12% (inactive) in experiment [19].

Take `c1ccc2c(c1)CCCC2`: the Potency in [1] is > 92 µM (inactive). The activity change, negative = cytotoxicity in experiment [2] was 9.7% (inactive). The call in experiment [3], in experiment [4], in experiment [5] and in experiment [20] was inactive. Besides, the Potency result in experiment [6], in experiment [7], in experiment [8], in experiment [9], in experiment [10] and in [11] was “inactive” each time. The Potency result in [12], in experiment [13], in [14], in experiment [17] and in [18] was “inactive” each time. In addition, the max response in experiment [15] was -21.1%; in [16], -8.06%; in [19] it was -0.424% (inactive).
